The structures appear in SMILES notation. Values joined by “and” are separate entries in the source; they are usually repeats but may differ in a detail not shown here. Equal entries are not always repeated. This is part of a sample that, as a whole, favours compounds with a hit. Of some 83,000 tested, about 20% had one in any assay.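 Values shown are percent growth following 48 h exposure of cells in 96-well plates to a single concentration of compound; below 10 was considered active.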 Active and inactive are the calls of the source.

The test deals with MDA-MB-468 breast. In words: NCI-60 one-dose screen, 48 h (100 = growth as untreated, 0 = no growth, -100 = all killed). As to conditions: 10 µM unless noted.
`COc1ccc(-c2nnc(SCC(=O)Nc3ccc(C(=O)/C=C/c4ccc(Cl)cc4)cc3)n2-c2ccccc2)cc1`: the growth was 97.9% (inactive).
For `O=C(O)C(SC(C(=O)O)c1ccccc1)c1ccccc1` (centres undefined), the growth was 106% (inactive).
In the case of `O=C(Nc1ccccc1)Nc1cccc(Oc2nnc(Cl)c3ccccc23)c1` it was 0.467% (active).
For the compound `O=S(=O)(Nc1ccc2ccccc2c1)N1CCCCC1`, the growth is 12.8% (inactive).
In the case of `O=C(CN1CCN(c2cc3c(cc2F)c(=O)c(C(=O)O)cn3C2CC2)CC1)Nc1nc(-c2ccccc2)cs1` it was 37.4% (inactive).
For `C=C(C)[C@@H]1CC[C@]2(COS(C)(=O)=O)CC[C@]3(C)[C@H](CC[C@@H]4[C@@]5(C)CCCNC(C)(C)[C@@H]5CC[C@]43C)[C@@H]12` the value was 49.9% (inactive); for `Cn1c(SSc2ccc(-c3cccnc3)n2C)ccc1-c1cccnc1`, 72.3% (inactive) and 93.8% (inactive).
For `COC1C/C(=N\O)C2OC(c3ccccc3)OCC2O1` (centres undefined) the value was 105% (inactive); for `NS(=O)(=O)c1ccc(-n2nc(-c3ccc(Cl)cc3)ccc2=O)cc1`, 56.9% (inactive).
Take `COc1ccc2c(O)c(/C=C3\N=Nc4ncccc43)oc2c1C[C@@H]1CCNC[C@H]1F`: the growth is -52.9% (active).
For `CNC(=O)c1cc(Oc2ccc(NC(=O)Nc3ccc(Cl)c(C(F)(F)F)c3)cc2)ccn1`, the growth was -12.8% (active) and 20.5% (inactive).
On to `CC(C)(C)c1cc(C[P+](c2ccc(Cl)cc2)(c2ccc(Cl)cc2)c2ccc(Cl)cc2)cc(C(C)(C)C)c1O`, for which the growth was 6.75% (active).
For `c1ccc(-c2ccc(-c3ccccc3)[nH]2)cc1` the value was 70.1% (inactive); for `CC/C=C\C/C=C/C=C1/C(=O)C=C[C@@H]1C/C=C\CCCC(=O)OC`, 19.8% (inactive); for `CCCCCCCCOC(=O)c1ccc(O)c(OC)c1`, 99.2% (inactive).
In the case of `CCN(CC)C(=S)SCCO` it was 94.6% (inactive); in that of `CC12CCC3C(=CCc4cc(O)ccc43)C1CCC2=O` (centres undefined), 96.9% (inactive); in that of `O=[N+]([O-])c1ccccc1C(O)Cc1ccc2ccccc2n1` (centres undefined), 79.7% (inactive).
Regarding `Oc1[nH]c2ccc(Cl)cc2c1/C=c1/ccc2c(c1)N=C(c1cccs1)N=2`, the growth is 55.2% (inactive).
In the case of `C=C(C)[C@@H]1C[C@@H]2Cc3cc(Cl)ccc3N1O2` it was 96% (inactive); in that of `C[N+](C)(CCOC(c1ccccc1)c1ccccc1)CC(=O)OCc1ccccc1`, 100% (inactive); in that of `O=C(/C=C/c1c[nH]c2ccccc12)c1ccc(O)c(CN2CCN(c3ccc(F)cc3)CC2)c1`, 97.4% (inactive).
Consider `CN1CCC2(CC1)N=C(SCC(=O)Nc1cnc3ccccc3c1)C(c1ccc(Br)cc1)=N2`, for which the growth was -43.8% (active).
For `COC(=O)c1nc(=S)[nH]c(C(=O)OC)c1C(=O)c1ccc(OC)cc1` the value was 94.7% (inactive); for `Cc1cc2c(c(C)c1Cl)C(=O)/C(=C/c1ccc(O)c(O)c1)O2`, 109% (inactive); for `CCN1C(=O)N(CC)C2C1NN=C1SC(c3ccccc3)=CC(=O)N12` (centres undefined), 5.17% (active).
On to `COCCn1cc(-c2nc(-c3cc4cccnc4n3CCOC)cs2)c2cc(OC)ccc21`, for which the growth is -18.4% (active).
In the case of `CCOC(=O)c1cc(C(=O)c2cc(OC)c(OC)c(OC)c2)n2c1ccc1ccccc12` it was 1.54% (active); in that of `O=C(CSc1nnc(-c2ccc(Cl)cc2)n1-c1ccccc1)Nc1ccccc1Cl`, 78.5% (inactive); in that of `COc1cccc(-c2nc3sccn3c2-c2ccnc(NCCNS(=O)(=O)c3ccccc3)c2)c1`, 16.2% (inactive).
In the case of `COc1cc2c(Nc3ccc(S(N)(=O)=O)cc3)ncnc2c(OC)c1OC` it was 84% (inactive); in that of `Cc1c(C(=O)NCCN2CCOCC2)cn2ncnc(Oc3ccc(NC(=O)Nc4ccc(Cl)c(C(F)(F)F)c4)cc3)c12`, -10.4% (active); in that of `CCN1CCN(c2cc(C(=O)Nc3nc(-c4cc(OC)c(OC)c(OC)c4)cs3)cc(C(F)(F)F)c2)CC1`, 84.8% (inactive).
For `CC(=O)c1cnc2ccc(-c3cc(Cl)c(O)c(Cl)c3)nc2c1NC1CCC(CN(C)C)CC1` (centres undefined), the growth was -62% [2.5 µM] (active).
For `COc1ccc(/C=C/C(c2cc(OC)c(OC)c(OC)c2)n2ccnc2)cc1O` (centres undefined) the value was 40.6% (inactive); for `CN(C)c1ccc(C2Nc3ccccc3-n3cccc32)cc1` (centres undefined), -50.4% (active); for `COc1ccc(C2CC(n3nnnc3-c3ccccc3)=NN2)cc1` (centres undefined), 64.5% (inactive).
In the case of `O=C(NNC(=O)N1c2ccccc2C=Cc2ccccc21)c1ccccc1` it was 98.9% (inactive); in that of `Cc1ccc(/C=N/Nc2nc(Nc3ccccc3)nc(Nc3ccc(S(N)(=O)=O)cc3)n2)cc1`, 65% (inactive).
